# Bioassay records as filed in PubChem BioAssay.
# ELG1 genotoxic: genotoxicity induction in ELG1-luciferase HEK293T cells. HEK293T ELG1-luciferase reporter, luminescence, 16 h. Potency, µM (highest dose often 46 µM), for the others: at the highest dose activity change, positive = activation, usual class: activators. 1.3% of 330,000 active; further: % of control where 0% means no effect; nearly all actives have a fitted effect of over 60% in size
#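 ELG1-luciferase HEK293T cells, 2,000/well; compound pinned in; 16 hr, 37 °C, 5% CO2; ONE-Glo, 30 min RT; luminescence on CCD imager.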
# FLuc counter: firefly luciferase modulation, counter-screen for miR-21 project | purified FLuc, Km substrates, luminescence inhibition | P08659 | Potency, µM (titrated, usually from 57.5 µM), for inactives: at the highest dose activity change, negative = inhibition, hits mostly inhibitors | 6.9% of 360,000 active;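 further: plate controls were vehicle for no effect and reference inhibitor for full effect; nearly all actives have a fitted effect of over 55% in size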
# Target sequence (P08659 whole entry, looked up): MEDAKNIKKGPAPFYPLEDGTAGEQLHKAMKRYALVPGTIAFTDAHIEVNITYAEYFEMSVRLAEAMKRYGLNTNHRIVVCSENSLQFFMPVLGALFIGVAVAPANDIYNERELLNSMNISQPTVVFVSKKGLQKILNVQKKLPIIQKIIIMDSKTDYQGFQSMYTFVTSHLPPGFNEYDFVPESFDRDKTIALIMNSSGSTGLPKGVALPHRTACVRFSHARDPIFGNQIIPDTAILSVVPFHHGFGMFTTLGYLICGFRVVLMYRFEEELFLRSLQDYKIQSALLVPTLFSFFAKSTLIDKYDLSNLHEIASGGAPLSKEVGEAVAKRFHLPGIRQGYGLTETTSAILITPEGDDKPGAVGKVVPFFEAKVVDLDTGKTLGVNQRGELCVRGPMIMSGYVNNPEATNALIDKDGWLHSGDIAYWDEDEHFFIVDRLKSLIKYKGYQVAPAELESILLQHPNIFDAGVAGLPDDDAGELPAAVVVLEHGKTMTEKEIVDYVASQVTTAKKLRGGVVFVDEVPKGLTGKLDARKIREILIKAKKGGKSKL
#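 Purified P. pyralis luciferase, 10 nM final, with Km-level 10 uM D-luciferin and 10 uM ATP in 50 mM Tris acetate pH 7.5, 10 mM Mg acetate, 0.01% Tween-20, 0.05% BSA; 6-point qHTS titration about 60 µM downward; luminescence read.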
# Rab9 prom act: activators of Rab9 promoter; 2.8% of 320,000 active; Huh7 Rab9 promoter-luciferase reporter, luminescence, 24 h; Potency, µM (doses to about 9.22 µM), for inactives: at the top dose activation, negative = inhibition, usual class: activators; further: % of control where 0% means no effect; nearly all actives have a fitted effect of over 60% in size
#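 Measured in stably transfected Huh7 cells bearing a Rab9 promoter–luciferase construct: 24 h compound treatment at 37 °C, followed by luminescence detection.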
# NPC1 promoter act: activators of NPC1 promoter; AID 485313; Huh7 NPC1 promoter luciferase reporter, 24 h; Potency, µM (highest dose often 9.22 µM), for inactives: at the top dose activation, actives largely listed as activators; 2.4% of 320,000 active; further: % of control where 0% means no effect; nearly all actives have a fitted effect of over 60% in size
#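 Compounds in DMSO were transferred onto Huh7 NPC1-luciferase reporter cells pre-incubated 2 h; after 24 h at 37 °C, Amplite reagent was dispensed and luminescence recorded 10 min later.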
# SMN2 splice enh: enhancers of SMN2 splice variant expression. Potency, µM (top dose mostly 46.1 µM), for inactives: at the highest dose activity change, positive = activation, actives largely listed as activators. 2.8% of 210,000 active. HEK293 SMN2-luciferase splicing reporter, luminescence, 30-36 h; further: % of control where 0% means no effect; nearly all actives have a fitted effect of over 55% in size
#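 qHTS luciferase splicing reporter: luminescence rises when SMN2 exon 7 is included in transfected HEK293 cells. Compound exposure lasted 30-36 h at 37C, with 4.5 mM final sodium butyrate as control, followed by a ONE-Glo read.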
# An asterisk follows results filed as active; ? = inconclusive; . = not tested or not shown; [ ] = another dose, or the depositor's remark. An excerpt weighted towards active compounds, which were near 7.4% of everything screened. The call rests on the fitted dose curve; in most records, active means well fitted curve in the direction sought with a large enough effect; inconclusive means small, poorly fitted or top-dose-only effect, or another doubt; inactive means no such curve, though single readings can be large; an effect the other way counts as inactive or inconclusive. Potency means the concentration at half of the fitted maximal effect.
SMILES,ELG1 genotoxic,FLuc counter,Rab9 prom act,NPC1 promoter act,SMN2 splice enh
COc1ccc2nc(NC(=O)c3cc(S(=O)(=O)N4CCOCC4)ccc3C)sc2c1,-4%,11µM*,1%,2%,-49%
C/C(=N/NS(=O)(=O)c1ccc(Cl)cc1)c1cccc(NC(=O)c2ccc(Cl)cc2Cl)c1,0%,17µM*,4%,0%,8%
CCc1nnc(NC(=O)CSc2ccc(-c3nc4ccccc4[nH]3)cn2)s1,?,?,2.5µM*,?,?
N#CCCN(C(=O)CSc1ncccn1)c1ccc2c(c1)OCCO2,-2%,3%,-4%,2%,.
COc1cccc2sc(Nc3nnc(-c4ccccc4Cl)o3)nc12,11%,12µM*,-15%,-15%,-23%
CN(C)c1ccc(-c2cc(NCc3cccnc3)ncn2)cc1,.,.,.,.,10µM*
Cc1ccc2oc(C(=O)Nc3nnc(C)s3)c(C)c2c1,5.8µM*,1.7µM*,1.4µM*,3.2µM*,16µM*
CCCOc1ccc(-c2c(C(=O)N/N=C/c3cccs3)nnn2-c2nonc2N)cc1,-5%,2%,4%,-4%,.
Cc1c(C(=O)Nc2nc3ccccc3[nH]2)cccc1[N+](=O)[O-],14%,15µM*,?,19%,20µM*
Cc1ccc(/C=C2/Sc3ccc(C(=O)N4CCN(C)CC4)cc3NC2=O)cc1,2%,15µM*,0%,-1%,.
CCOc1ccc(CCNC(=O)c2cccc(S(=O)(=O)N3CCN(C(C)=O)CC3)c2)cc1OCC,1%,1%,-9%,-3%,.
O=C(O)c1ccc(N/N=C/c2cccc3nccnc23)cc1,8%,6.7µM*,?,?,.
CCOCC(=O)Nc1cc(C(=O)NCCc2ccccc2)ccc1Cl,?,-15%,2µM*,1µM*,.
O=C1CCc2cc(S(=O)(=O)NCc3ccccc3Cl)cc3c2N1CC3,14%,2%,-1%,-1%,.
Cc1sc(NC(=O)c2ccco2)nc1-c1ccc2c(c1)CC(C)N2C(=O)C1CC1 (stereo not given),-31%,19µM*,12%,-1%,-38%
COc1cccc([C@@H]2Oc3ccc(Br)cc3[C@H](O)[C@H]2O)c1,.,.,.,.,-19%
O=C(COc1ccc(Cl)cc1)Nc1cccc(S(=O)(=O)NC2=NCCCCC2)c1,16%,15µM*,-6%,3%,.
Cc1cccc(CCNS(=O)(=O)c2ccc3c(c2)NC(=O)C(C)S3)c1 (stereo not given),-5%,1%,0%,-1%,.
CCc1nnc(NC(=O)c2sc3nc4cc(C)ccc4cc3c2N)s1,-2%,9.5µM*,17%,13%,-9%
O=C(O)CCN1C(=O)/C(=C\c2cccc(OCC(=O)Nc3ccc(Cl)cc3)c2)SC1=S,2%,17µM*,29%,27%,.
COCCN=c1scc(-c2cccs2)n1/N=C/c1ccc(O)c(O)c1O,3%,?,3%,-2%,.
COc1ccc(COC(=O)Oc2ccc(CNC(C)=O)cc2OC)c([N+](=O)[O-])c1,0%,13µM*,-2%,-4%,.
COc1ccc2c(c1)c(=O)oc1c(C)c(OC(C)C(=O)NCC3CCC(C(=O)O)CC3)ccc12 (stereo not given),9%,15µM*,5%,8%,.
CC(C)c1nnc(NC(=O)c2sc3ccccc3c2Cl)s1,19%,4.8µM*,?,3.2µM*,?
O=c1[nH]c(-c2ccccn2)nc2ccccc12,?,24µM*,?,?,.
SMILES,ELG1 genotoxic,FLuc counter,Rab9 prom act,NPC1 promoter act,SMN2 splice enh
O=C(Cc1csc(NC(=O)c2ccc(F)cc2)n1)NO,4%,-3%,18%,-7%,1%
CCOc1ccccc1N1CCN(C(=O)C2CSC3(C)CCC(=O)N23)CC1 (stereo not given),1%,7%,3%,1%,.
O=C(N/N=C/c1ccc2c(c1)OCO2)c1cc2ccccc2o1,7%,?,2%,10%,.
COc1cc(N/N=C(\C)c2ccc(O)c(C)c2)nc(-c2ccccc2)n1,-7%,15µM*,-12%,-6%,.
CS(=O)(=O)Nc1ccc(Nc2c3ccccc3nc3ccccc23)cc1,.,.,.,.,5%[9.22 µM]
CCc1sc(C(=O)Nc2nc(-c3ccccn3)cs2)cc1C,14%,.,.,.,.
O=C(Nc1cccc(-c2nc3ccccc3[nH]2)c1)c1ccco1,-9%,15µM*,0%,13%,5%
COc1cccc(C(=O)Nc2sc(C(C)C)cc2C(N)=O)c1OC,-4%,21µM*,-2%,-3%,.
Cc1ccc(NC(=O)c2cncc(Br)c2)nc1,?,?,?,3.2µM*,.
Cc1ccc(-c2nsc3c(N4CCC(C(N)=O)CC4)ncnc23)cc1,?,1.5µM*,2.8µM*,1.6µM*,-16%
O=C1c2ccccc2C(O)(c2ccccc2)N1c1ccncc1 (stereo not given),-3%,0%,-7%,-11%,.
CC1CCCN(C(=O)c2cc3c(=O)n(C)c4ccccc4c3s2)C1 (stereo not given),.,0%,.,.,21%
COc1ccccc1C(=O)NC(=O)COC(=O)CNC(=O)c1ccccc1F,1%,.,.,.,.
c1ccc(-n2cnc3cc(NCc4ccco4)ccc32)cc1,?,9.5µM*,?,?,13µM*
Cc1ccc(-n2nc(C)c(/C=N/NC(=O)c3cccnc3)c2Cl)cc1,-2%,?,-1%,-3%,13%
OC1c2ccccc2-c2nc3ccccc3cc21 (stereo not given),.,.,.,.,14µM*
O=C(O)c1ccc2c(c1)C(=O)N(c1cccc(C(=O)/C=C/c3ccccc3)c1)C2=O,4%,2.7µM*,-8%,4%,.
COc1ccc(-c2noc(-c3ccc(N4CCCC4)c([N+](=O)[O-])c3)n2)cc1OC,.,-17%,.,.,.
Nc1ccc(C(=O)Nc2nc3ccccc3s2)cc1,0.52µM*,0.38µM*,0.4µM*,0.63µM*,1.6µM*
COc1ccc(Nc2nc(-c3ccc(OC)cc3)c(CCC(=O)O)s2)cc1,3%,?,-8%,-5%,.
CC(=O)Nc1ccc(NC(=O)CCc2nc3sc4c(c3c(=O)[nH]2)CCCC4)cc1,0%,?,0%,6%,.
Cc1ccc(-c2nnc(SCC(=O)Nc3cccc(C(=O)N4CCOCC4)c3)n2C)cc1,1%,-8%,-6%,0%,-2%
O=C(Nc1cccc(Cl)c1Cl)C1CCCO1 (stereo not given),0%,-2%,5%,2%,.
O=C(O)COCc1nc2ccccc2s1,-2%,3%,-3%,0%,.
C=CCN1C(=O)/C(=C/c2ccsc2)SC1=S,1%,7%,2%,-2%,-67%
CC1Oc2ccccc2N(CC(=O)NC2CC2)C1=O (stereo not given),0%,1%,0%,-2%,.
Cc1cc(C)c2nc3sc(C(=O)N4CCOCC4)c(N)c3cc2c1,1.5µM*,0.21µM*,?,2.2µM*,.
